What all share (set-up): scale not given: direction of the effect not stated beside the values
Test [1] has as its target Protein translocase subunit SecA (Escherichia coli (strain K12)) (UniProt P10408). The test is described as follows: Assay to Identify E. coli SecA ATPase Inhibitors. Format: functional. Particulars: 30 µM.
Test [2] addresses T1, Ubiquitin-activating enzyme e1, putative (Leishmania donovani (strain BPK282A1)) (UniProt E9BSI1).
T1 sequence (whole entry): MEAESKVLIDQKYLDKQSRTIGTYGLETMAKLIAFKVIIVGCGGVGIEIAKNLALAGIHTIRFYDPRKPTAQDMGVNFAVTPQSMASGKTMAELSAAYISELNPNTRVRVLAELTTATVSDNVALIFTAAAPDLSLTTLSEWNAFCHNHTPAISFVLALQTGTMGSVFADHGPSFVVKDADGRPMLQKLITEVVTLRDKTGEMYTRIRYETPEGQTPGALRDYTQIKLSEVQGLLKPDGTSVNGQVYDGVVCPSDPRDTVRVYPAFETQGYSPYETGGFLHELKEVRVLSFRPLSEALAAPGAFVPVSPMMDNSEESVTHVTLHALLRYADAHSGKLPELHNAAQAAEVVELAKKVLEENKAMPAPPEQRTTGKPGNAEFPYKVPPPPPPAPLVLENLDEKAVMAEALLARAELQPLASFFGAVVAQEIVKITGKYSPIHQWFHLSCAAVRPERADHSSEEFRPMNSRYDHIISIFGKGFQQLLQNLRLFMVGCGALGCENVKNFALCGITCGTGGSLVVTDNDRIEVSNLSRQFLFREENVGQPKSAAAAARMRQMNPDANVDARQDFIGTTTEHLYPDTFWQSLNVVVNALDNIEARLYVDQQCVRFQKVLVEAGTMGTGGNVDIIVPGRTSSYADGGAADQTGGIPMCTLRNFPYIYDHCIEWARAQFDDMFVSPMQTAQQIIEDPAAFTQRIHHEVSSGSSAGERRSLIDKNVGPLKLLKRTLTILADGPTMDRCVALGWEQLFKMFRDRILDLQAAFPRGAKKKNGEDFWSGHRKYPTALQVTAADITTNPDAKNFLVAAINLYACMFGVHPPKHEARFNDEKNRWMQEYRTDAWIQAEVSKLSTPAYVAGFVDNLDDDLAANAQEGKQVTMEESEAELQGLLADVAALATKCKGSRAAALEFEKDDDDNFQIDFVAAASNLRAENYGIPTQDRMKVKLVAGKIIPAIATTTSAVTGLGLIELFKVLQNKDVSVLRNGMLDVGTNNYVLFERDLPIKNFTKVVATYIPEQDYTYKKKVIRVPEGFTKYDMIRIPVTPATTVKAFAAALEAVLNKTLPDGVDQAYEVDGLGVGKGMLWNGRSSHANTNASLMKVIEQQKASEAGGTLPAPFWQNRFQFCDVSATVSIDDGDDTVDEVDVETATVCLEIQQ
The test is described as follows: Leishmania donovani Ubiquitin Activating Enzyme (LdE1). Type of test: functional. Particulars: 30 µM.

Test [3] concerns the target AMP-activated protein kinase, AMPK (Homo sapiens) (UniProt P54646+O43741+P54619+Q9UGJ0+Q9Y478+Q13131+Q9UGI9). Nature of the test: AMP-dependent Kinase enzyme assay. An in vitro enzyme assay that detects ADP turnover that is directly proportional to AMPK activity. This uses naive AMPK that is activated during the assay with MK-8722. Particulars: 30 µM. Format: functional.

The target of test [4] is Sialic acid-binding Ig-like lectin 9 (Homo sapiens) (UniProt Q9Y336). The test is described as follows: Hs-Siglec9 ALPHAscreen SOP 20170721. Particulars: 10 µM.
Sialic acid-binding Ig-like lectin 9 (Homo sapiens), sequence (Q9Y336 whole entry): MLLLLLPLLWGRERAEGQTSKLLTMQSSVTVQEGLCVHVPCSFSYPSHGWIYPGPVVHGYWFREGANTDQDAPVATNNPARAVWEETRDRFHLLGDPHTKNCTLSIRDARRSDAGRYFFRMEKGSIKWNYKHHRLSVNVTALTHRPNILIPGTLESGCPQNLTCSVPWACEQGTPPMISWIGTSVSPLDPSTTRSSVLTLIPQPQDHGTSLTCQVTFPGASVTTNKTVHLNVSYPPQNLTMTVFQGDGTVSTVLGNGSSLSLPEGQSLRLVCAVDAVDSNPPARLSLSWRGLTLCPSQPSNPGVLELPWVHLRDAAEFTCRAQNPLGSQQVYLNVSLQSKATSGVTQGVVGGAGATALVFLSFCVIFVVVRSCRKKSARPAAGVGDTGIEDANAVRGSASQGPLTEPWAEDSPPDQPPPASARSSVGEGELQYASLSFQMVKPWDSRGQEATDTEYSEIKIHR
A further test relates to Trypanosoma cruzi. The test is described as follows: Trypanosoma cruzi phosphomannomutase and mannose-1-phosphate guanylyltransferase assay. Type of test: functional. Particulars: 10 µM.
Test [5] addresses T2, Arginase-2, mitochondrial (Homo sapiens) (UniProt P78540).
T2 sequence (whole entry): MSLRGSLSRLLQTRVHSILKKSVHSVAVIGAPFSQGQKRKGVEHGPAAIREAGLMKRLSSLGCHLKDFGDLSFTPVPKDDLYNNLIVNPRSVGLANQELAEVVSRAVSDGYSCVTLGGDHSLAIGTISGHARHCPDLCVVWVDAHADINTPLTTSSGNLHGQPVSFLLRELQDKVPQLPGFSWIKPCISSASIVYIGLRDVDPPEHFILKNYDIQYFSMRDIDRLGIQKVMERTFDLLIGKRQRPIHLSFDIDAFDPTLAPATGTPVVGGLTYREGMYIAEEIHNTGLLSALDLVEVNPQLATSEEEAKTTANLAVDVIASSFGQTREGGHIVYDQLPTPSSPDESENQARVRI
The test is described as follows: in vitro enzyme assay to detect the production of urea directly proportional to the activity of Arginase II. Also: in the data most compounds retested in dose-response had high values. Type of test: functional. Particulars: 33.3 µM.

Test [6] concerns the target T3, Proteasome subunit beta (Trypanosoma cruzi) (UniProt O96673).
T3 sequence (whole entry): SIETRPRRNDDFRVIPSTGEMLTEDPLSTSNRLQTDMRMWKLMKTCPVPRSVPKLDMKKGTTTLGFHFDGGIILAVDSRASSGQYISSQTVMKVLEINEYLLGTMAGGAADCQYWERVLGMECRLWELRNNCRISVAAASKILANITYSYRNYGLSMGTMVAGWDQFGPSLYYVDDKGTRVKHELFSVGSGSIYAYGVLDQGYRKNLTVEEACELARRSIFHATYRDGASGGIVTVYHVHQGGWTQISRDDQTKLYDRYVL
The test is described as follows: Trypanosoma cruzi proteasome chymotrypsin-like activity (TcProtChymo) assay. Also: in the data most compounds retested in dose-response had high values. Particulars: 9.37 µM. Type of test: functional.

The next test is filed under the species Homo sapiens. Nature of the test: To identify inhibition of the IFN signalling (Jak-Stat) pathway via expression of an eGFP reporter gene under the control of an IFN-stimulated response element (ISRE) containing MxA promoter. Format: functional. Particulars: 30 µM. In general terms: In a reporter assay the amount or activity of a reporter protein is the signal.

The target in test [7] is T4, Tyrosyl-tRNA synthetase, putative (Trypanosoma cruzi (strain CL Brener)) (UniProt Q4DSP6).
T4 sequence (whole entry): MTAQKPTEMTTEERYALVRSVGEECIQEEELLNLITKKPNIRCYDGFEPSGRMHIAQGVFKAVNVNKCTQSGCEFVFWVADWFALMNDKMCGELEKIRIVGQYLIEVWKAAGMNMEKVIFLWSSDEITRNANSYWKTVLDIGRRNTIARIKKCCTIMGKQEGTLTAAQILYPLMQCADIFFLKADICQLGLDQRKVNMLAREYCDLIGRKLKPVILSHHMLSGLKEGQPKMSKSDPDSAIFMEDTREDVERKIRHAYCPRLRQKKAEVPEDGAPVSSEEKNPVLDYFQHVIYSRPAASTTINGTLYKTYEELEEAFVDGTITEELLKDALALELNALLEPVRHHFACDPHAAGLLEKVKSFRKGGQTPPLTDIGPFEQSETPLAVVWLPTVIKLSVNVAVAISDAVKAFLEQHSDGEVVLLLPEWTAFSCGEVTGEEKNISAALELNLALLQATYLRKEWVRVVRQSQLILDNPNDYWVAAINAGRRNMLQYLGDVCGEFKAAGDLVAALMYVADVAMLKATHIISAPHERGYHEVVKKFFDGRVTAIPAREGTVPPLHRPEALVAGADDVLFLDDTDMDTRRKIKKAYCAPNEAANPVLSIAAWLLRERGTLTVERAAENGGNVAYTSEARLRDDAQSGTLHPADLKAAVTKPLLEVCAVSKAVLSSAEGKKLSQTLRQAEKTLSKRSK
Nature of the test: Trypanosoma cruzi tyrosyl tRNA synthetase (TcYRS) _High Tyrosine SOP. Also: in the data most compounds retested in dose-response had high values. Particulars: 30 µM. Type of test: functional.

Test [8] has as its target T4, Tyrosyl-tRNA synthetase, putative (Trypanosoma cruzi (strain CL Brener)). The test is described as follows: Trypanosoma cruzi tyrosyl tRNA synthetase (TcYRS) SOP. Format: functional. Particulars: 30 µM.
For test [9], the target named is Chromo domain-containing protein 1 (Saccharomyces cerevisiae (strain ATCC 204508 / S288c) (Baker's yeast)) (UniProt P32657). Nature of the test: ScCHD-1 Enzyme Inhibition Assay. Also: in the data most compounds retested in dose-response had high values. Format: functional. Particulars: 30 µM.
Chromo domain-containing protein 1 (Saccharomyces cerevisiae (strain ATCC 204508 / S288c) (Baker's yeast)), sequence (P32657 whole entry, the tested form may be a part): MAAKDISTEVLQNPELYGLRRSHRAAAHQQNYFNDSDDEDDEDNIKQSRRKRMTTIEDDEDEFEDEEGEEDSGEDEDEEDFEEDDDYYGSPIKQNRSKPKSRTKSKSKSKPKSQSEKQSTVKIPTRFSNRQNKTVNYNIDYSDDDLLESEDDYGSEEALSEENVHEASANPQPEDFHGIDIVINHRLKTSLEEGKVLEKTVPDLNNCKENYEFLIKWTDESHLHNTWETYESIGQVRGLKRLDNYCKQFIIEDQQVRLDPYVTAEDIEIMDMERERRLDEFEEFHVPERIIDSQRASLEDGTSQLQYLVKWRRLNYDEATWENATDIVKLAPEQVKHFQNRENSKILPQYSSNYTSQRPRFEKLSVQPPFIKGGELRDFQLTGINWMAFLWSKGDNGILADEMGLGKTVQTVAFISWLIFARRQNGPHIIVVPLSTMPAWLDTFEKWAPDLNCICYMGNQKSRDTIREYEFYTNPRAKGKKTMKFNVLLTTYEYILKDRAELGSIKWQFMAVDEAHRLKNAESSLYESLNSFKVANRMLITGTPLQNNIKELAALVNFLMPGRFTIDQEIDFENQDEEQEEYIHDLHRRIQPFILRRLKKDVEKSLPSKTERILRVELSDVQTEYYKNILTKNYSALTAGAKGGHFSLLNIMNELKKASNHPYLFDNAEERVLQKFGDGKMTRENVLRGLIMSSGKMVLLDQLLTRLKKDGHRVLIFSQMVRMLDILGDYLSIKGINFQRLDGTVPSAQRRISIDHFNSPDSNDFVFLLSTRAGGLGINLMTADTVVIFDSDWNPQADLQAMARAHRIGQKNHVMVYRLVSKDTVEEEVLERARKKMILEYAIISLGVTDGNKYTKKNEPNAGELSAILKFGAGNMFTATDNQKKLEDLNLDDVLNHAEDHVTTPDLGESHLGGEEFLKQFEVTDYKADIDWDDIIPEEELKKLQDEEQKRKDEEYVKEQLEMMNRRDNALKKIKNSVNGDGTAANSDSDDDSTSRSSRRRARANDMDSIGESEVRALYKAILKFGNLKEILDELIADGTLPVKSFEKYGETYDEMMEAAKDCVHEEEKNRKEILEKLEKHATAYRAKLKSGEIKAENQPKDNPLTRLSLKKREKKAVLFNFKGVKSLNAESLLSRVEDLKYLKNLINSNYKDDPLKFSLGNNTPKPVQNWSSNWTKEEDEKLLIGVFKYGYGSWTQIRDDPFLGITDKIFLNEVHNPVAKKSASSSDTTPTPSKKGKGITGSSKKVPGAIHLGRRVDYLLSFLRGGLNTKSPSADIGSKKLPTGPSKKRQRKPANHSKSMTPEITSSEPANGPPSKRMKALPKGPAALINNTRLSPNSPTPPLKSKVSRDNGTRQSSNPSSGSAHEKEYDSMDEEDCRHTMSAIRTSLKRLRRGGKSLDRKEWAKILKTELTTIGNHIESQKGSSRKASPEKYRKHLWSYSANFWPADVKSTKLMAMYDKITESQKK

For some of these results: Measured potencies and affinities stand elsewhere.

Protein translocase subunit SecA (Escherichia coli (strain K12)), sequence (P10408 whole entry): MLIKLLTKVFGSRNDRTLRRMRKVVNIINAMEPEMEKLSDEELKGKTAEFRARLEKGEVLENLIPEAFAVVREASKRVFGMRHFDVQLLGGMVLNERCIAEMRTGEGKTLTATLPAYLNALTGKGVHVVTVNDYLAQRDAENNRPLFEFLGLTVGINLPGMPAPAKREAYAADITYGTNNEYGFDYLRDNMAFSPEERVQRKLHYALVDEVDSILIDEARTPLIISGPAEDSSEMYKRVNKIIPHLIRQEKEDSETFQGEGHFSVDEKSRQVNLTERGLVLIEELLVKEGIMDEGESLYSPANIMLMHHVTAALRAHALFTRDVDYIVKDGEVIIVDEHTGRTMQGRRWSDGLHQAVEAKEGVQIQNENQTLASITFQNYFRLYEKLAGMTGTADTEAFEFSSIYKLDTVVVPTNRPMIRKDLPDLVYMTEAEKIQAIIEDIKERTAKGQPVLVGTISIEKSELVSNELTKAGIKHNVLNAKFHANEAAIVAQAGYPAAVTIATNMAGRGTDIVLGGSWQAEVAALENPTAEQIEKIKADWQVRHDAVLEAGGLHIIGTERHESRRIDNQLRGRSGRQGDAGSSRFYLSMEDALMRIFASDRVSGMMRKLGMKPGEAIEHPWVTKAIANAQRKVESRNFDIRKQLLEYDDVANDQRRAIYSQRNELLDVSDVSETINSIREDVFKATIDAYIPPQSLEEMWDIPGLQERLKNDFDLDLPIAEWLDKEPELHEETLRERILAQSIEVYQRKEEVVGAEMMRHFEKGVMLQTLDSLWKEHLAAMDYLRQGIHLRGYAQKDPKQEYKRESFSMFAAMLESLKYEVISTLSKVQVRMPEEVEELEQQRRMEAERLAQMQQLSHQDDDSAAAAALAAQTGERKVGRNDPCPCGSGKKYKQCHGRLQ

For `O=C(CCCc1nc2ccccc2[nH]1)N1CCCC(n2cccn2)C1` (stereo not drawn), the Percent Effect was -4.65% in test [1]; 10.5% in [2]; -3.13% in [3]; 5.64% in test [4]; 8.27% in the test on Trypanosoma cruzi; -5.36% in test [5]. In addition, the Percent Effect in test [6] was 7.18%; in the test filed under Homo sapiens, -2.05%; in test [7], 5.39%; in test [8] it was 17.1%; in test [9] it was -12%.

Take `Cc1nc(N2CCCC2)nc2c1CCN(Cc1ccco1)CC2`: the Percent Effect in test [1] was -1.94%; in test [2] it was 10.7%; in test [3], 8.01%; in test [4] it was 0.178%; in the test on Trypanosoma cruzi, 0%; in test [5], -45.3%. Further, the Percent Effect in [6] was 20.7%; in the test filed under Homo sapiens, -2.8%; in test [7] it was 3.12%; in [8] it was 12.5%; in [9], -9.82%.

On to `CCc1ccc(C(=O)O)cc1S(=O)(=O)Nc1ccc(F)c(C#N)c1`, for which the Percent Effect was -2.04% in test [1]; -2.7% in test [2]; -11.6% in [3]; 10.6% in test [4]; 3.87% with Trypanosoma cruzi; -0.802% in test [5]. Moreover, the Percent Effect in test [6] was 1.08%; in the test filed under Homo sapiens it was 7.96%; in test [7] it was -2.46%; in test [8] it was 1.24%; in test [9] it was -2.76%.

As for `CCN1CCN(C(=O)c2ccn(C)c(=O)c2)CC1`, the Percent Effect in test [1] was -1.02%; in [2], 6.33%; in test [3] it was 3.55%; in test [4], -4.57%; with Trypanosoma cruzi, -4.62%; in test [5], -1.07%. Besides, the Percent Effect in [6] was 11.8%; in the test filed under Homo sapiens, 21.1%; in [7] it was 4.17%; in test [8] it was -5.06%; in [9], -16.7%.

`CS(=O)(=O)NCc1cn2c(n1)CN(C(=O)c1ccc[nH]1)CC2`: the Percent Effect was -5.06% in test [1]; 10.7% in test [2]; 14.2% in test [3]; 2.3% in [4]; -1.97% with Trypanosoma cruzi; 0.233% in test [5]. The Percent Effect was 5.2% in [6]; 2.29% in the test filed under Homo sapiens; 7.45% in test [7]; 14.1% in test [8]; -4.02% in test [9].

Consider `Cc1nccn1C1CCCN(C(=O)c2ccc(N(C)C)nc2)C1` (stereo not drawn), for which the Percent Effect in test [1] was -4.63%; in test [2] it was 7.89%; in [3] it was -3.59%; in test [4], 3.06%; with Trypanosoma cruzi, 6.26%; in [5], -1.08%. Also, the Percent Effect was 7.36% in [6]; 7.13% in the test listed under Homo sapiens; 7.39% in test [7]; 18.5% in test [8]; -0.744% in test [9].

Regarding `O=C(c1nc(COc2ccc3c(c2)OCO3)no1)N1CCCC1`, the Percent Effect is -2.38% in test [1]; 1.33% in test [2]; -0.332% in [3]; 4.46% in test [4]; -6.88% in the test with Trypanosoma cruzi; -12.5% in test [5]. The Percent Effect in test [6] was 9.98%; in the test filed under Homo sapiens it was 3.63%; in [7] it was 3.17%; in test [8], 5.13%; in test [9], -8.92%.

For `CCOC(=O)C1CCN(Cc2csc(C(C)(C)C)n2)CC1`, the Percent Effect in test [1] is 1.04%; in test [2], 0%; in test [3], 2.22%; in [4], 11%; in the test with Trypanosoma cruzi it was -3.12%; in test [5] it was 9.89%. Besides, the Percent Effect in test [6] is -5.98%; in the test filed under Homo sapiens, 4.26%; in [7] it was 4.43%; in test [8] it was -3.8%; in test [9], -1.95%.

The record behind these values is ChEMBL document CHEMBL3988442, “University of Dundee, Small-Polar-MMV Screening Library” (2021).
